Laboratory results from ChEMBL document CHEMBL3433997, “St. Jude Leishmania screening dataset” (2016).
Where “and” joins values, the source holds several entries; their conditions need not be identical. Equal entries are not always repeated.

Columns and labels:
Type in all cases: functional
[1] = biological target: Solute carrier family 2, facilitated glucose transporter member 1 (Homo sapiens) (UniProt P11166); test: ST_JUDE_LEISH: Cytotoxicity at 2uM final concentration against transgenic Leishmania Mexicana promastigotes LmGLUT1 that are glucose transport deficient and complemented with the human glucose transporter GLUT1. Activity is measured by DNA content using SYBR green in vitro
Chain of Solute carrier family 2, facilitated glucose transporter member 1 (Homo sapiens) (P11166 whole entry): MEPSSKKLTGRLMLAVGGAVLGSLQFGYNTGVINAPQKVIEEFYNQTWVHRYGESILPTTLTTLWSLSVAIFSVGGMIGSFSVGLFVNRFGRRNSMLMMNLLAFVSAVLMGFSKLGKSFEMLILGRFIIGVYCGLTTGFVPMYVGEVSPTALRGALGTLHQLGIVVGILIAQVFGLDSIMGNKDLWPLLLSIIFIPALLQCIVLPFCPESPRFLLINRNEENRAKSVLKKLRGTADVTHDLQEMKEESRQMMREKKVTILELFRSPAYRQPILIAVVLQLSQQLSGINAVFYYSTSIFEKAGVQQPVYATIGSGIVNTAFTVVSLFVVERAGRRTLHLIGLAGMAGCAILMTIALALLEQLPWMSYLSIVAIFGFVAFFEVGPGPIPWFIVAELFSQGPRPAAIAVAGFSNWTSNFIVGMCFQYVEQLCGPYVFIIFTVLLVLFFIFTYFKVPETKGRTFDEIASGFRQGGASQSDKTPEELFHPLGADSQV

[2] = biological target: Hexose transporter 1 (Plasmodium falciparum) (UniProt O97467); test: ST_JUDE_LEISH: Cytotoxicity at 2uM final concentration against transgenic Leishmania Mexicana promastigotes LmPfHT that are glucose transport deficient and complemented with the Plasmodium falciparum hexose transporter. Activity is measured by DNA content using SYBR green in vitro
[3] = biological target: Glucose transporter (Leishmania mexicana) (UniProt O61059); test: ST_JUDE_LEISH: Cytotoxicity at 2uM final concentration against transgenic Leishmania Mexicana promastigotes LmGT2 that are glucose transport deficient and complemented with the L. Mexicana glucose transporter 2. Activity is measured by DNA content using SYBR green in vitro

Structure (SMILES) | inhibition [1] | inhibition [2] | inhibition [3]
CC[C@H]1CN2CC[C@H]1C[C@H]2[C@H](O)c1cc(N2CCCC2)nc2ccc(OC)cc12 | -0.2% | -1.79% | 0.03%
CC(Cc1ccc(Oc2ccc(Cl)cc2)cc1)NCC(O)c1cccc(Cl)c1 (stereo not drawn) | -2.67% | -2.38% | -1.74%
O=C(/C=C/c1ccsc1)NC1CCC(CN2CCC(c3c[nH]c4ccccc34)CC2)CC1 (stereo not drawn) | 1.44% | -2.35% | -0.88%
C=CCOc1ccccc1CNCC(O)c1cccc(C(F)(F)F)c1 (stereo not drawn) | 2.78% | 3.47% | 2.61%
NC(=O)c1ccc2[nH]cc(C3CCN(CC4CCC(NC(=O)/C=C/c5ccc(Cl)c(Cl)c5)CC4)CC3)c2c1 (stereo not drawn) | -3.07% and 2.76% | -1.26% and 2.22% | 0.5% and 1.58%
OC(CNC1CCCCCC1)c1ccc(Cl)c(Cl)c1 (stereo not drawn) | -0.7% | 0.32% | -0.87%
O=P(O)(O)Oc1c(Br)cc(Br)cc1-c1cc(Br)cc(Br)c1O | 0.02% | 1.27% | 0.55%
CCCCCC(C)C(C)c1cc(O)c2c(c1)OC1(C(C)C)CC(O)C(C)C2C1 (stereo not drawn) | 5.93% | 5.5% | 6.4%
CC[C@H]1CN2CC[C@@H]1C[C@H]2[C@H](O)c1cc(N2CCC(c3ccccc3)CC2)nc2ccc(OC)cc12 | 8.84% | 6.56% | 2.67%
N#Cc1c(F)cc(N2CCC(NCC[C@H](N)Cc3ccc(F)c(F)c3)CC2)cc1F | 2.18% | 3.63% | 2.33%
CC[C@H]1CN2CC[C@@H]1C[C@H]2[C@H](O)c1cc(-c2ccc(F)cc2)nc2ccc(O)cc12 | -0.76% | 0.53% | -0.19%
O=C(C=Cc1ccccc1Br)NC1CCC(CN2CCC(c3c[nH]c4ccccc34)CC2)CC1 (stereo not drawn) | 9.4% and 3.03% | 3.62% and 2.4% | 0.32% and 2.12%
CCN1CCC(N2CCC(n3c(C)nc4cc(C(F)(F)F)ccc43)CC2)CC1 | 3.01% | 3.12% | 4.4%
O=C(NCC(=O)N1CCC[C@H]1C(=O)O)[C@@H](Cc1ccccc1)NC(=O)[C@@H]1CCCN1C(=O)CCCc1ccc(O)cc1 |  | -1.36% | -1.68%
O=C(/C=C/c1ccc(Cl)c(Cl)c1)N(Cc1ccccc1)C1CCC(CN2CCC(c3c[nH]c4ccccc34)CC2)CC1 (stereo not drawn) | 4.82% | 2.84% | 4.05%
Cc1cc(N(C)C2CCN(C)CC2)nc(Nc2ccc(Cl)cc2)n1 | 2.63% | -2.68% | -0.95%
CNCC(O)c1cc(Cl)c(Cl)cc1C (stereo not drawn) | 1.72% | 0.44% | -1.56%
CN1C(=O)OC[C@@H]1Cc1ccc2[nH]cc(C3=CCN(Cc4ccccc4)CC3)c2c1 | 2.44% | 7.87% | -0.74%
O=C(/C=C/c1ccc([N+](=O)[O-])cc1)NC1CCC(CN2CCC(c3c[nH]c4ccccc34)CC2)CC1 (stereo not drawn) | 2.8% and -1.4% | 1.89% and -2.18% | 0.45%
O=C(/C=C/c1ccc(F)c(C(F)(F)F)c1)N1CCC(CN2CCC(c3c[nH]c4ccccc34)CC2)CC1 | 0.7% | 0.53% | 0.74%
C=C[C@H]1CN2CC[C@H]1C[C@@H]2[C@@H](O)c1ccnc2ccccc12 | -1.24% | 1.12% | 0.13%
CC[C@H]1CN2CC[C@@H]1C[C@H]2[C@H](O)c1cc(N2CCCC(C)(C)C2)nc2ccc(OC)cc12 | 0.42% | -0.61% | 0.37%
CC(C)c1ccc(C=CC(=O)NC2CCC(CN3CCC(c4c[nH]c5ccccc45)CC3)CC2)cc1 (stereo not drawn) | 2.2% | 1.4% | 2.47%
O=C(c1cc(C(=O)NCc2ccc(Cl)cc2)c(=O)n(Cc2ccc(Cl)cc2)c1)c1cc(Cl)ccc1O | -1% | -1.29% | 3.58%
C=CC12CCN(CC1)C(C(O)c1ccnc3ccc(OC)cc13)C2 (stereo not drawn) | 0.26% | 0.03% | -0.85%
Oc1ccc(CN2CCN(CCOC(c3ccccc3)c3ccccc3)CC2)cc1Cl | 0.53% | 3.98% | -1.69%
CC[C@H]1CN2CC[C@@H]1C[C@H]2[C@H](O)c1cc[n+]([O-])c2ccc(OC)cc12 | -2.84% | -0.91% | -1.06%
Cc1c2ccncc2c(C)c2c1[nH]c1ccccc12 | 17.5% | 20.9% | 14.7%
